For 105 compounds, IC50 results are on record in PubChem BioAssay AID624351 (Southern Research Specialized Biocontainment Screening …, 2012).

Among all 2,400 compounds or so, about 1,400 (58%) were called active.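 The calls were made as follows: active = inhibition of 30% or more at any tested dose; inconclusive = primary hits over the limit that were never retested; inactive = the rest.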 So high a share suggests a set chosen from earlier hits. The list shows a part of the results.

The nature of this assay: coupled detection enzyme interference, dose response, artefact control for MgcRacGAP inhibitor project, biochemical, coupled enzyme counter-screen (AID 624351).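 Also: signal is the ADP detection kit reading of free GDP without any GAP enzyme.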 Conditions: ADP Hunter coupled enzyme counter-screen, fluorescence, no MgcRacGAP; series mostly up to 80 µM. In general terms: The purpose of a counterscreen is to sort out artefacts and off-target activity.
Broadly, the IC50 is the point on the concentration scale where inhibition reaches its midpoint. On to `O=S(=O)(Nc1ccccc1F)c1cccc(NC(=S)NCCN2CCOCC2)c1`, for which the IC50 entry was “inactive”.

Regarding `O=C(COc1ccccc1[N+](=O)[O-])N/N=C/c1ccc(O)cc1`, the IC50 is 70.9 µM (active).

Regarding `CC(C(=O)Nc1ccc(F)c(F)c1)N1CCN(C)CC1` (stereo not given), the IC50 result is “inactive”.

With `COc1cc(NC(C)CCCNC(C)C)c2ncccc2c1OC` (stereo not given), the IC50 entry was “inactive”.

In the case of `CC(C)N1CCN(C(=O)c2cccc(Cl)c2)CC1`, the IC50 result is “inactive”.

On to `CCOc1cc(NC(=O)c2ccccc2C(=O)O)c(OCC)cc1NC(=O)c1ccccc1F`, for which the IC50 is 65.3 µM (active).

For `Nc1ccc(N(c2ccccc2)c2ccc(N)cc2)cc1`, the IC50 was 9.3 µM (active).

Turning to `Oc1ccc(/C=N/Nc2ccc(C(F)(F)F)cn2)c(O)c1`, the concentration for half-maximal inhibition (IC50) is 34.8 µM (active).

Consider `COc1ccc(NC(=O)/C(Cl)=C(/Cl)S(=O)Cc2ccc(Cl)cc2)cn1` (stereo not given), for which the IC50 result is “inactive”.

With `COc1cc(/C=N/Nc2nn3cnnc3c3ccccc23)ccc1O`, the IC50 was 58.4 µM (active).

As to `S=c1[nH]nc(-c2cccs2)n1/N=C/c1cccs1`, the IC50 was 59.7 µM (active).

On to `COC(=O)c1ccc(CNC(=O)COC(=O)/C=C/c2ccc(O)c(OC)c2)cc1`, for which the IC50 was 31 µM (active).

In the case of `Clc1ccc(OCCOCCNCc2ccccc2)cc1Cl`, the IC50 result was “inactive”.

As for `Cc1cccc(-n2nc3c(c2NC(=O)c2ccco2)CSC3)c1C`, the IC50 entry is “inactive”.

Consider `CCN(CC)S(=O)(=O)c1ccc(N/N=C/c2ccc(O)cc2)nc1`, for which the half-inhibitory concentration (IC50) is 38 µM (active).

With `Cc1ccc(NC(=O)CN(C)C2CCCCC2)cc1Br`, the IC50 result was “inactive”.

Consider `COc1cc(/C=C2\Oc3cc(O)ccc3C2=O)ccc1O`, for which the IC50 is 33.9 µM (active).

Turning to `Cc1ccc(NC(=O)CN2CCN(C)CC2)cc1Br`, the IC50 result is “inactive”.

For the compound `CCN(CCNCC(O)COc1ccccc1C(C)C)c1cccc(C)c1` (stereo not given), the IC50 result is “inactive”.

Consider `O=[N+]([O-])c1ccc(Sc2cccc3cccnc23)c([N+](=O)[O-])c1`, for which the IC50 entry was “inactive”.

With `CN(C)/C=C/c1oc2ccc(O)cc2c1[N+](=O)[O-]`, the IC50 is 14.2 µM (active).

As to `Cc1cccc2c1c1ccc3c(c1n2C)C(=O)C=CC3=O`, the IC50 entry was “inactive”.

Turning to `O=C(N/N=C/c1ccc(O)cc1)c1cccc(C(F)(F)F)c1`, the IC50 is 69.2 µM (active).

Turning to `CCOC(=O)C1=C(C)Nc2ccccc2S1`, the IC50 was 41.3 µM (active).

For `c1coc(CSSCc2ccco2)c1`, the IC50 result is “inactive”.

On to `CC(=O)N1CCN(c2ccc(Nc3ncnc4c3oc3ccccc34)cc2)CC1`, for which the IC50 was 42.5 µM (active).

Consider `CC(C)C(=O)Nc1ccc(Nc2ccccc2)cc1`, for which the IC50 was 52.3 µM (active).

Regarding `CC(NCc1cccc(S(=O)(=O)N(C)C)c1)c1ccc(F)cc1` (stereo not given), the IC50 result was “inactive”.

As to `CCOc1cc(/C=C(\C#N)c2[nH]nc(N)c2C#N)ccc1O`, the IC50 is 45.7 µM (active).

As for `Cn1nccc1C(=O)Nc1ccc(OC(=O)c2ccnn2C)cc1`, the IC50 entry is “inactive”.

For `CC(C)(C)CC(C)(C)NCC(=O)Nc1c2c(nc3ccccc13)CCC2`, the IC50 entry was “inactive”.

In the case of `COc1ccc(NC(=O)/C(Cl)=C(/Cl)S(=O)Cc2ccccc2)cn1` (stereo not given), the IC50 entry is “inactive”.

In the case of `COC(=O)c1[nH]c2ccc(C)cc2c1NC(=O)Oc1ccccc1`, the IC50 entry is “inactive”.

For `COc1cc(/C=N/n2c(C)nc3ccccc3c2=O)ccc1O`, the IC50 is 43.1 µM (active).

For `O=C(CNCc1ccccn1)Nc1cc(C(F)(F)F)ccc1N1CCOCC1`, the IC50 result was “inactive”.

As for `COc1ccc(C2NC(=O)C(C#N)=C(S)N2c2ccccc2)cc1OC` (stereo not given), the IC50 entry is “inactive”.

Turning to `Cc1ccc(NC(=O)NC(=O)CN2CCN(c3ccc(O)cc3)CC2)c(C)c1`, the IC50 is 63.4 µM (active).

For the compound `Oc1ccc(Nc2ncnc3ccccc23)cc1`, the IC50 was 15.8 µM (active).

On to `Nc1ccc(N2CCN(c3ccc(F)cc3)CC2)cc1`, for which the IC50 was 19.9 µM (active).

With `Cc1cccc(N2C(S)=C(C#N)C(=O)NC2c2ccco2)c1` (stereo not given), the IC50 result was “inactive”.

As to `O=C(CN1CCN(Cc2ccccc2)CC1)NC(c1ccccc1)c1ccccc1`, the IC50 entry was “inactive”.

As for `Cc1[nH]nc(-c2ccc(O)cc2O)c1Oc1ccccc1`, the IC50 was 34.3 µM (active).

In the case of `CCN(CC)CC(=O)NN(Cc1ccccc1)c1ccccc1`, the IC50 entry is “inactive”.

Regarding `C[n+]1c(-c2ccc(C=NNC(=O)c3ccc(C(=O)NN=Cc4ccc(-c5cn6ccccc6[n+]5C)cc4)cc3)cc2)cn2ccccc21`, the IC50 result is “inactive”.

Take `COc1ccc(NC2=NCCC2)cc1`: the IC50 result was “inactive”.

For the compound `COc1ccc(N2C(=O)/C(=C/N(C)C)NC2=S)cc1`, the IC50 was 77.5 µM (active).

Take `CCCCCCCCCCCCCCCC[N+](C)(C)Cc1ccc(F)cc1`: the IC50 entry is “inactive”.

`COc1ccccc1CNCC(=O)Nc1ccccc1-n1cccc1`: the IC50 entry was “inactive”.

Regarding `N=C1/C(=C\c2ccc(Br)o2)C(=O)N=C2SC(CC(=O)N3CCOCC3)=NN12`, the IC50 entry is “inactive”.

Take `Cc1[nH]n(-c2ccccc2)c(=O)c1/C=N/N(C)c1ccccc1`: the IC50 was 15 µM (active).

As for `COc1ccc(NCc2cccnc2)cc1`, the IC50 is 54.6 µM (active).

`Cc1ccc(C2C=NN(c3ccccc3)C2=O)cc1` (stereo not given): the IC50 was 78.2 µM (active).

Regarding `COc1ccc(S(=O)(=O)/N=C2\C=C(Nc3ccc(O)cc3)C(=O)c3ccccc32)cc1`, the IC50 was 52 µM (active).

On to `Cc1cc(C)nc(N/N=C/c2c[nH]c3ccccc23)n1`, for which the IC50 is 55.4 µM (active).

As to `CCOc1cc(/C=N/NC(=O)C(OC)c2ccccc2)ccc1O` (stereo not given), the IC50 is 58.2 µM (active).

Turning to `CCCS(=O)(=O)N1CCN(Cc2ccco2)CC1`, the IC50 entry was “inactive”.

In the case of `COc1cc(-c2nc3ccccc3s2)ccc1O`, the IC50 is 18.2 µM (active).

As to `O=C1NC(=S)NC1=Cc1ccc(O)cc1`, the IC50 is 10.2 µM (active).

Regarding `COc1ccc(Cc2nnc(NC(=O)Cc3cccs3)s2)cc1`, the IC50 result was “inactive”.

Take `O=C(O)c1ccc2c(c1)[C@@H]1C=CC[C@@H]1[C@H](c1ccccn1)N2`: the IC50 result was “inactive”.

`CCS(=O)(=O)c1cc([N+](=O)[O-])c(Sc2ccccc2N)s1`: the IC50 entry is “inactive”.

Consider `O=C1C=C(Nc2ccc(O)cc2)CC(c2ccco2)C1` (stereo not given), for which the IC50 was 17.8 µM (active).

For `COc1cc(/C=N/NS(=O)(=O)c2ccc(C)c([N+](=O)[O-])c2)ccc1O`, the IC50 was 37.1 µM (active).

With `Clc1cccc(N/N=C/c2ccc(N3CCOCC3)s2)c1`, the IC50 was 59.7 µM (active).

With `CCOc1ccccc1CN(CCc1ccc2c(c1)OCO2)Cc1ccccn1`, the IC50 result is “inactive”.

In the case of `Cn1c(N/N=C/c2c[nH]c3ccccc23)nc2ccccc21`, the IC50 was 40.6 µM (active).

Regarding `CCOC(=O)c1ccc(S(=O)(=O)Nc2nc3cc(S(=O)(=O)NC4=NCCCCC4)ccc3s2)cc1`, the IC50 entry was “inactive”.

Turning to `Cc1ccccc1CN(C)CCc1ccccn1`, the IC50 result was “inactive”.

Consider `N=C1/C(=C\c2ccc(Br)o2)C(=O)N=C2SC(CC(=O)N3CCCCC3)=NN12`, for which the IC50 entry was “inactive”.

With `Cc1cc(-c2n[nH]c(=S)n2/N=C/c2ccc(Br)s2)n[nH]1`, the IC50 was 80.5 µM (active).

For the compound `CC(=O)Nc1ccc(Nc2ccccc2)cc1`, the IC50 was 75.5 µM (active).

`CCOC(=O)c1[nH]c2cc(OC)c(OC)cc2c1N`: the IC50 was 31.3 µM (active).

Consider `CC(C)[C@H](N[C@@H](C)c1ccccc1)c1c(O)ccc2ccccc12`, for which the IC50 is 17.4 µM (active).

For `COc1ccc2c(c1)-c1nc(/N=C/c3cccc(OC)c3O)sc1CC2`, the IC50 is 29.2 µM (active).

With `CCOc1ccc2nc(NC(=O)CS(=O)(=O)c3ccccc3)sc2c1`, the IC50 result was “inactive”.

For the compound `COc1cc(C=C2CN(C)C(=O)C2=O)ccc1O`, the IC50 is 25 µM (active).

On to `CCOc1cc(/C=N/NC(=O)C(=O)N2CCCC2)ccc1O`, for which the IC50 was 60.6 µM (active).

In the case of `Oc1ccc(/C=N\Nc2cc(N3CCOCC3)nc(N3CCOCC3)n2)c(O)c1`, the IC50 was 76.4 µM (active).

For the compound `Cc1ccc(/C=C2/C(=O)c3ccc(C(=O)O)cc3C2=O)o1`, the IC50 entry was “inactive”.

Turning to `COc1ccc(NC(=S)NNS(=O)(=O)c2ccc3ccccc3c2)c(OC)c1`, the IC50 result was “inactive”.

Take `Nc1c(/C=C2/C=CC(=O)C(O)=C2)c(=O)nc2sc(CC(=O)N3CCCC3)nn12`: the IC50 is 59.4 µM (active).

In the case of `COc1ccc(CCNCCN2CCOCC2)cc1`, the IC50 entry is “inactive”.

As to `CCn1c(=S)[nH]c2sc3c(c2c1=O)CCCC3`, the IC50 was 35 µM (active).

As to `CCOC(=O)c1c(N)sc2c1CCS(=O)(=O)C2`, the IC50 entry is “inactive”.

In the case of `CCOc1cc(N2CCOCC2)c(OCC)cc1NCC(=O)N1CCN(Cc2ccccc2)CC1`, the IC50 entry was “inactive”.

For `CCN(Cc1ccccc1)c1ccc(/C=N/N2CCOCC2)cc1`, the IC50 is 57.8 µM (active).

Regarding `CCN(CC)CCOC(=O)c1ccc(N/C=C(/C#N)c2nc(-c3ccc(OC)c(OC)c3)cs2)cc1`, the IC50 result is “inactive”.

`COc1cc(/C=N/Nc2ccc(C(=O)O)cc2)ccc1O`: the IC50 was 36.1 µM (active).

For the compound `O=C1N/C(=C\c2ccc(O)cc2)C(O)=C1C=NCc1ccccc1`, the 50% inhibitory concentration (IC50) was 16 µM (active).

With `COCCn1c(=S)[nH]c2sc3c(c2c1=O)CCCC3`, the IC50 was 34.3 µM (active).

Consider `c1ccc(-c2ccccc2OCCOCCN2CCOCC2)cc1`, for which the IC50 result is “inactive”.

On to `CCOc1ccccc1Oc1cn[nH]c1-c1ccc(O)cc1O`, for which the IC50 was 33.8 µM (active).

With `Cc1ccc(O)c(C=Nc2ccc3[nH]ncc3c2)c1`, the IC50 was 34.5 µM (active).

Regarding `CCc1ccc(/C(C)=N/NC(=O)CNC(=O)/C=C/c2ccco2)cc1`, the IC50 entry was “inactive”.

As for `N/C(=N\OC(=O)N1c2ccccc2Sc2ccccc21)c1ccccc1`, the IC50 result is “inactive”.

In the case of `CCOc1cc(C=NNC(=O)c2cccc(S(=O)(=O)N3CCCC3)c2)ccc1O`, the IC50 was 32.6 µM (active).

Turning to `CCc1ccc(OCCOCCN2CCN(C)CC2)cc1`, the IC50 result was “inactive”.

`O=C(COc1ccccc1)NCC(=O)N/N=C/c1ccc(O)cc1O`: the 50% inhibitory concentration (IC50) was 66.1 µM (active).

Turning to `CC(C(=O)N(C)Cc1ccccc1)N1CCN(C/C=C/c2ccccc2)CC1` (stereo not given), the IC50 entry was “inactive”.

For `COc1cc(/C=N/NC(=O)c2cc[n+]([O-])cc2)ccc1O`, the IC50 is 35.7 µM (active).

On to `Cc1cnc(NC(=O)C(C)N2CCN(C)CC2)s1` (stereo not given), for which the IC50 result was “inactive”.

Take `COc1cc(CN2CCC(C(=O)N3CCCC(C)C3)CC2)cc(Br)c1O` (stereo not given): the IC50 result was “inactive”.

Take `CCc1ccc(O)c(N=Cc2ccccc2O)c1`: the IC50 was 37.4 µM (active).

`CCN1CCN(c2ccc(N=Cc3ccccc3O)cc2)CC1`: the IC50 is 24.5 µM (active).

As to `N#CC1(Nc2ccc3c4c(cccc24)CC3)CCCCC1`, the IC50 is 24.3 µM (active).
